Reference: PubChem BioAssay AID1220 (Sanford-Burnham Center for Chemical Genomics, 2008)
The campaign covered roughly 190,000 compounds. About 1,300 (0.68%) were called active. No stated cut-off is given here; in the data, active means inhibition above about 50%; inactive means the rest. The entries come from a sample that favours actives as a whole.

target: Mannose-6-phosphate isomerase (Homo sapiens) (UniProt P34949); experiment: human PMI inhibitors, high substrate, primary screen, biochemical, fluorescence intensity, high mannose 6-phosphate (AID 1220); settings: recombinant PMI enzyme, coupled fluorescence intensity; at 20 µM; active compounds read high
Sequence (P34949 whole entry, looked up): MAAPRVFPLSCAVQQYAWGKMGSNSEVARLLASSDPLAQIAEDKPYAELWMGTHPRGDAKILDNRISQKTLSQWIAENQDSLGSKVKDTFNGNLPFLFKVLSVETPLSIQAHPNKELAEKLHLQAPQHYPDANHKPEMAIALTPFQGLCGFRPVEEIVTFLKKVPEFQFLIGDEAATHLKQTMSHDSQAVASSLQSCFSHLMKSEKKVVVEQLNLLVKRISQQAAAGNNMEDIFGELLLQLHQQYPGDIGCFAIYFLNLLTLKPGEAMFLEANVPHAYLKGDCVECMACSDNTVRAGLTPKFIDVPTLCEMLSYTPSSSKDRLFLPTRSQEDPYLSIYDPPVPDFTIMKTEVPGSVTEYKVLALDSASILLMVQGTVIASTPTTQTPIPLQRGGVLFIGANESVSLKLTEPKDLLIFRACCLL

Row | Compound | inhibition
1 | CCOc1cccc(N(C(=O)C2COc3ccccc3O2)C(C(=O)NC2CCCCC2)c2ccc(O)cc2)c1 (stereo unspecified) | -4.1% (inactive)
2 | O=C(NCc1ccco1)C(=O)NCC1OCCCN1S(=O)(=O)c1ccccc1 (stereo unspecified) | -6.2% (inactive)
3 | COc1cccc(NCCC(=O)c2cccc([N+](=O)[O-])c2)c1 | 62.3% (active)
4 | Cc1nc2cc(N)ccc2n1-c1ccccc1 | 21.5% (inactive)
5 | Clc1ccc(-c2ccc(C=Nc3ccc(N4CCOCC4)cc3)o2)c(Cl)c1 | 47.6% (inactive)
6 | Cc1nn(CCO)c(C)c1Oc1ccccc1O | 4% (inactive)
7 | O=[N+]([O-])c1ccc(O)c(N=Cc2sc3ccccc3c2O)c1 | 25.4% (inactive)
8 | C[C@]12CC[C@@H]3c4cc(O)c(O)cc4CC[C@H]3[C@@H]1CC[C@@H]2O | 27.9% (inactive)
9 | CC1CCCCC1NCc1cccc([N+](=O)[O-])c1 (stereo unspecified) | 2.2% (inactive)
10 | CCN1C(=O)C2(C(C#N)=C(N)Oc3c2c(C)nn3-c2ccccc2)c2ccccc21 (stereo unspecified) | 62.1% (active)
11 | O=S(=O)(Nc1nc2ccccc2nc1Cl)c1ccc2ccccc2c1 | 60.1% (active)
12 | COc1cccc(C2CC(c3c(Cl)cccc3Cl)n3nc(N)nc3N2)c1 (stereo unspecified) | 11.8% (inactive)
13 | COc1cc(-c2n[nH]c(=S)n2-c2cc(C(F)(F)F)ccc2Cl)cc(OC)c1OC | 8.8% (inactive)
14 | O=C(CN(C(=O)CNC(=O)c1cccs1)c1ccc2c(c1)OCCO2)NC1CCCC1 | 4.5% (inactive)
15 | Cc1ccccc1/C=N\NC(=O)c1ccccc1-n1cccc1 | 15.6% (inactive)
16 | CCOC(=O)N1CCN(c2cccc(C)c2C)CC1 | -11.4% (inactive)
17 | Cc1ccc(N=Cc2ccc(N(C)C)cc2)cc1C | 10% (inactive)
18 | COc1ccccc1NCC(=O)N/N=C(\C)c1ccc(Br)s1 | 11.6% (inactive)
19 | Cc1c(/C=N/Nc2ccc(F)cc2)c(O)n(C)c(=O)c1C#N | -7% (inactive)
20 | COc1cc(OC)nc(Oc2ccccc2C(=O)Oc2cccc(C)c2)n1 | 7% (inactive)
21 | CCCCS(=O)(=O)Nc1ccc(C)cn1 | 57.3% (active)
22 | CCNc1nc(Oc2ccc(C(=O)OCC)cc2)nc(N2CCOCC2)n1 | 10% (inactive)
23 | COc1ccc2c(c1)-c1nc(NC(=O)c3cccs3)sc1CC2 | -22.3% (inactive)
24 | CC1=C/C(=N\OC(=O)/C=C/c2ccccc2)C(C)=CC1=O | 8.4% (inactive)
25 | Cc1ccccc1-c1nc(CN(Cc2c(C)nn(C)c2C)C2CC2)c(C)o1 | 5.6% (inactive)
26 | Cc1ccc2n(n1)c(=O)c(Cc1ccccc1)c([O-])[n+]2-c1ccccc1 | 7.7% (inactive)

Row | Compound | inhibition
27 | COc1ccc(N2CC(O)=C(c3nc(-c4ccc(F)cc4)cs3)C2=N)cc1Cl | -5.1% (inactive)
28 | CC(C)C(=O)NC(c1ccccc1)c1cc([N+](=O)[O-])c2cccnc2c1O (stereo unspecified) | 60.9% (active)
29 | O=C(Cn1nc(C(F)(F)F)c2c1CCC2)NCc1ccc(Cl)cc1 | -8.7% (inactive)
30 | COCCOc1ccc(C(F)(F)F)cc1N | 8.3% (inactive)
31 | O=C(CCc1ccccc1)NNc1cc(N2CCCCC2)nc(N2CCCCC2)n1 | 53.4% (active)
32 | Cc1ccn2c(-c3csc(NCc4ccco4)n3)c(C)nc2c1 | 48.7% (inactive)
33 | Nc1nc(-c2ccco2)nc(N2CCCCC2)n1 | 2.4% (inactive)
34 | CCOC(=O)C1(Cc2ccccc2C)CCCN(Cc2cn(C)nc2C)C1 (stereo unspecified) | 12.5% (inactive)
35 | COc1ccccc1OCc1ccc(C(=O)OCC2CCCO2)o1 (stereo unspecified) | -2% (inactive)
36 | CCOc1ccc2nc(NC3=NCN(Cc4ccco4)CN3)nc(C)c2c1 | -0.5% (inactive)
37 | O=C(C[n+]1ccccc1)N/N=C/c1cccs1 | -14% (inactive)
38 | CC(=Nc1ccccc1)C1=C(O)CSC1=O | -2.7% (inactive)
39 | CCOc1cc(N2CCOCC2)c(OCC)cc1NC(=O)Cc1ccc(OC)c(OC)c1 | 53.1% (active)
40 | CCCc1ccc(-c2cc(N)n[nH]2)cc1 | -0.8% (inactive)
41 | COc1ccc(NCc2cc3cc(OC)ccc3[nH]c2=O)cc1 | 30.7% (inactive)
42 | Cc1ccc(C2CC(=O)N3CN(c4ccc(Br)cc4)CSC3=C2C#N)o1 (stereo unspecified) | -40.7% (inactive)
43 | CSc1ccc(/C=C/c2ccc3cccc(O)c3n2)cc1 | 17.3% (inactive)
44 | O=S(=O)(N/N=C/c1ccc(F)cc1)c1ccccc1 | 4.7% (inactive)
45 | Oc1[nH]c2ccccc2c1/C=N/c1nccs1 | -1% (inactive)
46 | C=C1C(=O)[C@@]23[C@H](O)C[C@@H]4C(C)(C)CC[C@H](O)[C@]4(C)[C@@H]2C[C@H](O)[C@@H]1[C@H]3O | 52.3% (active)
47 | CC(=O)N1CCCN(Cc2cn(-c3ccc(C)cc3)nc2-c2cccc(C)c2)CC1 | 9.1% (inactive)
48 | CCOC(=O)C1=C(CSc2nc(CC)c(C)cc2C#N)OC(N)=C(C#N)C1c1ccccc1 (stereo unspecified) | 11.9% (inactive)
49 | Cc1ccc(-n2c(C)c3c(C)nnc(C)c3c2C)cc1N | 44.2% (inactive)
50 | Cc1ccc(/C=C2\C(=O)Nc3ccccc32)o1 | 6.8% (inactive)
51 | CCOC(=O)C1(C)C=C(Nc2ccc(C)cc2)C(=O)N1c1ccc(C)cc1 (stereo unspecified) | -5.2% (inactive)
52 | COc1ccccc1CNC(=O)c1c(N)n(CCCN2CCOCC2)c2nc3ccccc3nc12 | 52.5% (active)

Row | Compound | inhibition
53 | CN1CCN(C(=O)C2=C[C@H](C(C)(C)C)C[C@H](OCCCCO)O2)CC1 | 0.2% (inactive)
54 | Cc1nn(C)c(C)c1N=Cc1c(O)ccc2ccccc12 | 50.3% (active)
55 | Cc1nc2cc(NCc3nc4ccccc4n3Cc3ccccc3)ccc2n1C | 20% (inactive)
56 | Clc1cccc(OCCn2cncn2)c1Cl | -4.8% (inactive)
57 | CCOC(=O)c1c(-c2ccccc2)[nH]c2ccc(O)cc12 | 5.9% (inactive)
58 | Cc1ccc2c(Cl)cc(Cl)c(OCC(=O)O)c2n1 | 9.9% (inactive)
59 | CCOC(=O)CNC(=O)CSc1nnc(-c2ccco2)n1N | 6.3% (inactive)
60 | Cc1cccc(C)c1NC(=O)CC1SC2=NCCN2C1=O (stereo unspecified) | 6.8% (inactive)
61 | O=C(Cc1ccccc1)NCC(=O)N1CCCCC1 | -8% (inactive)
62 | N#CCCn1c(C2CCCCC2)nc2ccccc21 | -2.5% (inactive)
63 | CCn1c(Cc2ccccc2)nnc1SCC(=O)c1cccc([N+](=O)[O-])c1 | 5.6% (inactive)
64 | CCCc1cc(=O)oc2c(C)c3occ(C)c3cc12 | 2.8% (inactive)
65 | Cc1cc(=O)[nH]c(N/N=C/c2ccc([N+](=O)[O-])cc2)n1 | -4.6% (inactive)
66 | CCC(=O)NC(NC(=S)Nc1cccc2cccnc12)C(Cl)(Cl)Cl (stereo unspecified) | 37.8% (inactive)
67 | COc1ccc(O[C@H]2C=C[C@@H](c3ccccc3)O[C@@H]2COC(=O)CC/C(C)=N/OC[C@@H](O)COCc2ccco2)cc1 | 19.3% (inactive)
68 | N#C/C(=C\c1cc(Cl)ccc1O)C(=O)NC1CCCCC1 | 10.6% (inactive)
69 | COCc1ccc(CN2CCc3c([nH]c4ccccc34)C2CC(C)C)o1 (stereo unspecified) | 52% (active)
70 | O=c1c2c(nc3nc(NCc4ccccc4Cl)[nH]n13)CCC2 | -5.2% (inactive)
71 | O=C(O)CCN1C(=O)/C(=C/c2ccc(-c3nc4ccccc4s3)o2)SC1=S | 54.7% (active)
72 | S=C(NCCc1ccncc1)Nc1cccc2ccccc12 | 18.9% (inactive)
73 | Cc1cccc(C)c1NC(=O)CSc1nnc(Cc2ccccc2)o1 | -13.2% (inactive)
74 | CCC12CN3CC(CC)(CN(C1)C3c1c(O)ccc3ccccc13)C2=O (stereo unspecified) | 27.9% (inactive)
75 | Cc1nn(-c2ccccc2)c(N2CCCC2)c1/C=N/NC(=O)c1ccccc1O | -2.8% (inactive)
76 | CCn1c2ccccc2c2nc3cc(C(=O)O)ccc3nc21 | 33.7% (inactive)
77 | Cc1ccc(-c2ccc(=O)n(CC(=O)NCCCN3CCCCC3C)n2)cc1 (stereo unspecified) | 12.3% (inactive)
78 | CN(Cc1ccon1)C(=O)CC1C(=O)NCCN1CC(C)(C)C (stereo unspecified) | 35.3% (inactive)

Row | Compound | inhibition
79 | Fc1ccccc1N1CCN(c2nnnn2-c2ccccc2)CC1 | -2.8% (inactive)
80 | C[C@@H]1O[C@@H](OC[C@H]2O[C@@H](Oc3c(-c4ccc(O)c(O)c4)oc4cc(O)cc(O)c4c3=O)[C@H](O)[C@@H](O)[C@@H]2O)[C@H](O)[C@H](O)[C@H]1O | 18.4% (inactive)
81 | O=c1[nH]c(Cc2ccccn2)nc2scc(-c3ccccc3Cl)c12 | -108% (inactive)
82 | CCOc1cc(NC(=S)NCC2CCCO2)c(OCC)cc1NC(=O)C1CC1 (stereo unspecified) | 5.5% (inactive)
83 | Cc1ccc(NC(=S)Nc2cccc3cnccc23)cc1C | -34.8% (inactive)
84 | COc1ccc(CC2(CO)CCN(Cc3cccc(OC)c3OC)CC2)cc1 | 6.7% (inactive)
85 | COc1cc(C2CC(=O)N3CN(Cc4ccccc4)CSC3=C2C#N)ccc1OCc1ccccc1 (stereo unspecified) | 66.3% (active)
86 | COc1cc(/C=C(/C#N)c2nc3ccccc3c(=O)[nH]2)ccc1O | 13.6% (inactive)
87 | O=C(O)C(=O)Cc1c[nH]c2ccccc12 | -4.1% (inactive)
88 | CCOc1cc(N2CCOCC2)c(OCC)cc1NC(=O)Cc1cccc(OC)c1 | 8.1% (inactive)
89 | Nc1ccc(N2CCOCC2)c2nonc12 | 57% (active)
90 | Cc1cc(C(=O)COc2cccnc2[N+](=O)[O-])c(C)n1-c1ccccc1 | 53.3% (active)
91 | CCCN(CCC)C(=S)NC(=O)c1ccc(Cl)cc1Cl | 87.2% (active)
92 | Cc1cc(C)nc(SCCn2c(N3CCC(C)CC3)nc3c2c(=O)n(C)c(=O)n3C)n1 | 12.2% (inactive)
93 | CC[n+]1c(/C=C/N(C)c2ccccc2)oc2ccc(F)cc21 | 26.2% (inactive)
94 | Cc1[nH][nH]c(=O)c1C(c1c(C)[nH][nH]c1=O)c1cn(C)c2ccccc12 | 54.8% (active)
95 | Cc1ccc(C(=O)ONc2ccc(N=NC(=O)c3ccccc3O)cc2)cc1 | -5.4% (inactive)
96 | Cc1c(N=Cc2ccc(O)c(Br)c2)cccc1[N+](=O)[O-] | 12.1% (inactive)
97 | COc1ccc(-n2cc(CNCC3CCOCC3)c(-c3cccc(F)c3)n2)cc1 | 4.6% (inactive)
98 | COc1ccc(C(=O)N2CCN(Cc3ccccc3C)CC2)cc1OC | -3.6% (inactive)
99 | CC(C)(C)c1ccc(C(=O)NNc2cc(N3CCCCC3)nc(N3CCCCC3)n2)cc1 | 18.1% (inactive)
100 | COc1cccc(CNC(=S)Nc2cc(C)cc(C)c2)c1 | 4.2% (inactive)
101 | Cc1nc2ccccc2nc(C)c1=NO | 54.2% (active)
